Screening results deposited in PubChem by National Center for Advancing Translational Sciences (NCATS).
ClpP mod = qHTS Assay for Activators of ClpP; ATP-dependent Clp protease proteolytic subunit (Bacillus subtilis (strain 168)), P80244; purified B. subtilis ClpP, FRET peptide cleavage, 20 min; Potency, µM (series often up to 57.5 µM), inactives show at the highest dose activity change, negative = active; actives 1.9% (n = 340,000); active = well fitted falling curve with a large enough effect; inconclusive = small, poorly fitted or top-dose-only effect; inactive = no such curve, though single readings can be large or run the other way; note: potency is the fitted concentration of half-maximal effect; the source files actives as falling curves though it sought activators and does not explain the sign; nearly all actives have a fitted effect of over 65% in size
Target sequence (P80244 whole entry, looked up): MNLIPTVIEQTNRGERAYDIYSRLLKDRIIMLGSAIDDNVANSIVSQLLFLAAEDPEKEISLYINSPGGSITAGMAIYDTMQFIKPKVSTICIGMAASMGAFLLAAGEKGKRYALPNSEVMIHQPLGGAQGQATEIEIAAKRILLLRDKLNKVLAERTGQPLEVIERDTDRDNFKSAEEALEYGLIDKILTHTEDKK
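Purified B. subtilis ClpP, 10 microg/mL final in Tris/HCl pH8 with KCl, BSA, glycerol and Tween-20, cleaved an Abz/nitrotyrosine-quenched decapeptide. Fluorescence (ex 320, em 430) was read at 0 and 20 min at room temperature. Delta was normalized to 5.8 microM ADEP and DMSO/no-enzyme controls.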
DT40 TDP1 CPT = DT40-hTDP1 cell growth loss with CPT. chicken DT40 Tdp1-/-;hTDP1 cells + 20 nM CPT, ATP luminescence, 48 h. Potency, µM (doses to about 46.2 µM), for the others: at the highest dose activity change, negative = growth inhibition, hits mostly inhibitors. actives 12% (n = 420,000). AID 686979; note: potency is the fitted concentration of half-maximal effect; % is set by controls: 0 for no effect and ±100 for the full control effect; nearly all actives have a fitted effect of over 55% in size
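Cell growth measured by CellTiter-Glo luminescence after a minimum 48 h, 37 C compound exposure with 20 nM CPT in Tdp1-knockout DT40 cells stably expressing hTDP1, seeded 400/well; qHTS titration format.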
TDP1 cell noCPT = qHTS for Inhibitors of human tyrosyl-DNA phosphodiesterase 1 (TDP1): qHTS in cells in absence of CPT | Potency, µM (doses to about 46.2 µM), for inactives: at the top dose activity change, negative = growth inhibition, most hits filed as inhibitors | AID 686978, 2013 | actives 15% (n = 420,000) | DT40 Tdp1-/- hTDP1 cells, no CPT, ATP luminescence, 48 h; note: potency is the fitted concentration of half-maximal effect; % is set by controls: 0 for no effect and ±100 for the full control effect; nearly all actives have a fitted effect of over 55% in size
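Stably hTDP1-transfected Tdp1-null chicken DT40 cells were treated with library compounds minus camptothecin and grown for at least 48 hr at 37 °C, after which cellular ATP was quantified by luminescence.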
D3 antag = blocks the human D3 dopamine receptor. P35462. D3R cells, DiscoveRx beta-arrestin luminescence, antagonist mode; active compounds read low. max response, negative = inhibition, %. actives 2.5% (n = 360,000). AID 652054; in the data active = max response below about -50%; inconclusive = no clear call, values can overlap the other calls; note: % is set by controls: 0 for no effect and ±100 for the full control effect
Target sequence (P35462 whole entry, looked up): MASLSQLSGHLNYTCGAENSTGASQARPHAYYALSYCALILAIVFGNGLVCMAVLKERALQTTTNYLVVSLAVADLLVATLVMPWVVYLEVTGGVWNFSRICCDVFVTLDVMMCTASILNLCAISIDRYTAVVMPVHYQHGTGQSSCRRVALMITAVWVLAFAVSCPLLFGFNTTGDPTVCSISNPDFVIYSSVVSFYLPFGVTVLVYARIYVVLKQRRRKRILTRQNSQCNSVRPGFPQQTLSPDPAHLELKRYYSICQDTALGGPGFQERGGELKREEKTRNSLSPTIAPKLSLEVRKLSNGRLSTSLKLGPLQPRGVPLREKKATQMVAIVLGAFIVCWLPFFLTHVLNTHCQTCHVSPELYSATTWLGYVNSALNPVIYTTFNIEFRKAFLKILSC
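Cells expressing the human receptor were seeded at 1500 cells/well, incubated overnight at 37 degrees C in 5% CO2, then exposed to library compounds with dopamine controls for 90 minutes at 37 degrees C before luminescent detection.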
DRD3 agonist = agonists of human D3 dopamine receptor | max activation, % | P35462 | actives 0.58% (n = 410,000) | AID 652048 | D3R DiscoveRx beta-arrestin cells, luminescence, 90 min; in the data active = max activation above about 30%; note: 0% is about no effect
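Agonist-mode cell screen: cells plated at 1500/well and incubated overnight at 37 °C, then exposed to library compounds for 90 min at 37 °C. Detection reagent was added for 30–60 min at room temperature, and luminescence was read.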
IL-1B inflam inh = blocks inflammasome-driven IL-1 beta release; THP-1 LPS/ATP IL-1B secretion, AlphaLISA, 16 h; active compounds read low; activity change, % at 57.5 µM; AID 743279; actives 4.7% (n = 360,000); in the data active = activity change below about -50%; inconclusive = mostly about -30% to -49%; note: % is set by controls: 0 for no effect and ±100 for the full control effect
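Secreted IL-1B measured by AlphaLISA bead assay after 16 h compound exposure of THP-1 cells; compounds (final up to 57.5 uM) added 1 h before LPS (250 ng/mL) and ATP (1.25 mM) stimulation; lower signal means less secretion.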
* hit, by the source's call; ? = inconclusive; / = not tested or not shown; [ ] = remark or other dose. Most compounds without a hit are left out; they make up all but 21% or so of the library. Unless noted, calls come from the whole dose curve; as a rule, active = well fitted inhibition curve with a large enough effect; inconclusive = small, poorly fitted or top-dose-only effect; inactive = flat fitted curve, though single readings scatter.

SMILES	ClpP mod	DT40 TDP1 CPT	TDP1 cell noCPT	D3 antag	DRD3 agonist	IL-1B inflam inh
Cc1ccc(-n2ncc3c(N4CCCCCC4)ncnc32)cc1Cl	-10.7%	-28.2%	-11.8%	/	-14.7	/
Cc1ccc(OCC(=O)Nc2ccc(OCc3cc(=O)n4cccc(C)c4n3)cc2)cc1C	-16.0%	-24.2%	-36.7%	/	12.4	/
Cn1c(-c2ccccc2)c(C=O)c2ccccc21	-4.2%	-24.3%	-26.8%	6.5	-1.4	-2.4
CCc1ccc(C(=O)c2cn(Cc3ccc(F)cc3)c3cc(OC)c(OC)cc3c2=O)cc1	-1.5%	5.8µM*	6.51µM*	/	3.1	/
CCOC(=O)c1scc(-c2ccccc2)c1S(=O)(=O)N1CCN(c2ccccc2OC)CC1	1.7%	8.2µM*	13µM*	/	3.4	/
O=C(Nc1cccc(Cl)c1)N1Cc2ccccc2Oc2ncccc21	-16.4%	-9.3%	?	/	-4.2	/
CCOC(=O)C1(Cc2ccccc2C)CCCN(C(=O)CCc2cccnc2)C1 (configuration not stated)	1.6%	16.4µM*	?	13.0	1.8	12.7
Cc1cc(SCC(=O)c2cccs2)n2nc(C)c(-c3ccc(Cl)cc3)c2n1	20.5%	16.4µM*	?	0.0	-0.8	-7.4
COc1cc(-c2cnc3ccccc3c2)cc2c1OCCN(S(=O)(=O)C[C@]13CC[C@H](CC1=O)C3(C)C)C2	/	21.6%[9.04 µM]	?	/	/	/
CCOc1ccccc1/C=C/c1onc(C)c1S(=O)(=O)N1CCC(C(=O)N2CCCCC2)CC1	-0.9%	16.4µM*	20.6µM*	/	-17.4	/
Cc1c(C(=O)NCc2ccccn2)oc2ccc(S(=O)(=O)N3CCC4(CC3)OCCO4)cc12	/	10.2%	-19.0%	7.9	-3.3	0.0
CCc1ccc2c(c1)NC(c1ccc(C)cc1)=NC(c1cccs1)=N2	1.7%	?	25.9µM*	/	8.2	/
O=C(COc1ccccc1)NC1CCN(Cc2ccccc2)CC1	-15.8%	-28.2%	-8.5%	?	-59.3	8.0
O=C(Cn1ncc(Cl)c(Cl)c1=O)c1ccc(Cl)cc1	0.2%	2.91µM*	2.59µM*	-55.0*	-7.3	-68.1*
COc1ccc(N2CCN(C(=O)c3cn(C)c(=O)c4c3c3ccccc3n4C)CC2)cc1	-23.0%	?	14.6µM*	-8.5	0.4	28.3
CC1=C(c2ccccc2)CCC1=O	-1.6%	1.9%	3.9%	-23.2	11.6	23.3
Cc1cc(C(=O)COc2ccccc2[N+](=O)[O-])c(C)n1C1CC1	/	23.1µM*	?	4.2	-3.6	2.0
CC(O)(c1ccc(F)c(F)c1)c1nc(-c2cc3ccccc3o2)cs1 (configuration not stated)	-3.1%	?	14.6µM*	-22.3	-5.6	5.8
O=C(C[n+]1ccccc1Br)c1ccc(O)c(O)c1	0.8%	11.5%	-6.2%	/	/	/
Cc1ccn(CC(=O)N2CCCC(N3CCN(c4ccccc4F)CC3)C2)n1 (configuration not stated)	0.6%	-10.5%	11.0%	-0.5	3.6	12.5
CCOC(=O)N1CCN(S(=O)(=O)c2ccc(C(=O)N(CCCN(C)C)c3nc4ccc(Cl)cc4s3)cc2)CC1	0.4%	?	18.4µM*	-8.4	-4.0	-96.4*
COc1nc2ccccc2nc1N1CCN(c2ccc(F)cc2)CC1	?	-22.4%	3.8%	51.2	3.3	33.4
C[C@]12CCC[C@H](O1)[C@H]([C@@H](O)c1ccccc1)O2	-2.2%	-9.6%	5.8%	0.0	-5.6	34.3
Cc1cccc(N2CCN(S(=O)(=O)c3ccc(F)c(C(=O)Nc4ccc(C(C)C)cc4)c3)CC2)c1C	-1.6%	?	?	/	6.2	/
Cc1ccsc1C1Nc2ccccc2-c2nc3ccccc3n21 (configuration not stated)	73.7%	?	?	1.5	4.0	-11.0
SMILES	ClpP mod	DT40 TDP1 CPT	TDP1 cell noCPT	D3 antag	DRD3 agonist	IL-1B inflam inh
O=C(NC(=S)NNC(=O)[C@H]1C[C@@H]1c1ccccc1)c1ccc(F)cc1	0.3%	14.6µM*	13µM*	58.9	3.7	66.7
Cc1cccc(NC(=S)N(CCN(C)C)Cc2cc3cccc(C)c3[nH]c2=O)c1	-6.0%	?	6.51µM*	5.0	-3.3	?
CC(C)(C)NC(=O)CN(C(=O)Cn1nnc(-c2ccc(Cl)cc2)n1)C1CCN(Cc2ccccc2)CC1	-0.8%	?	20.6µM*	-23.8	0.2	-81.7*
CC(=O)Oc1ccc(C(=O)Cc2ccc3ccccc3n2)c(O)c1C	-2.2%	-13.2%	6.0%	-6.4	0.0	4.2
COc1ccccc1CNC(=O)c1cnc(N2CCCC2)nc1C	?	?	?	/	-0.5	/
COc1ccc(NC(=O)CN2CCN(CC(=O)Nc3ccccc3F)CC2)c(OC)c1	3.7%	23.1µM*	?	-15.6	6.3	-11.6
CC(C)(Oc1ccc(Cl)cc1)C(=O)OCC(=O)N1CCN(c2ccccc2)CC1	-3.1%	0.1%	-15.4%	2.6	7.6	7.4
Cc1nc(N2CCN(C(=O)c3cnccn3)CC2)c2c3c(sc2n1)CC(C(C)(C)C)CC3 (configuration not stated)	/	0.0%	-25.9%	18.3	12.6	13.0
O=C(OCc1ccc(F)cc1)c1cc(S(=O)(=O)N2CCCCC2)ccc1N1CCOCC1	0.8%	29.1µM*	11.6µM*	-4.1	1.9	-5.1
CCc1nc2ccc(C(=O)N(C)CCCN(C)C)cn2c1N(CC)CCOC	-1.4%	18.1%	7.8%	-12.7	4.8	5.9
CCOc1ccc(CCNC(=O)c2cc3c(C)nccc3[nH]c2=O)cc1OCC	/	11.6µM*	13µM*	35.9	20.9	13.3
Cc1cnc(CNc2ncnc3ccc(-c4ccccc4C)cc23)cn1	/	16.4µM*	?	/	/	/
CC(=O)c1c(C)oc2ccc(N(C(=O)Oc3ccccc3)S(=O)(=O)c3ccc(Cl)cc3)cc12	-1.1%	-2.5%	-10.0%	/	-7.7	/
Cc1ccc(S(=O)(=O)Nc2ccc3c(c2)C(=O)N([C@H](C)CO)C[C@H](C)[C@@H](CN(C)C(=O)NC2CCCCC2)OCCCC[C@@H](C)O3)cc1	1.3%	20.6µM*	13µM*	-16.7	-7.8	-8.7
